Molecules are shown by their SMILES. Where “and” joins values, the source holds several entries; their conditions need not be identical. Equal entries are not always repeated. Results filed as inconclusive are left out. Some compounds were tested as several samples or in several runs, with calls that do not always agree. Calls of active or inactive are those of the source. How the source made its calls: active means hit-call score of the fitted dose curve at least 0.9, where 1 is the maximum; inconclusive means response in the unintended direction; inactive means score below 0.9.

human Thyroid hormone Receptor beta (TRb), THRB (gene 7068), sequence (P10828 whole entry, looked up, the tested form may be a part): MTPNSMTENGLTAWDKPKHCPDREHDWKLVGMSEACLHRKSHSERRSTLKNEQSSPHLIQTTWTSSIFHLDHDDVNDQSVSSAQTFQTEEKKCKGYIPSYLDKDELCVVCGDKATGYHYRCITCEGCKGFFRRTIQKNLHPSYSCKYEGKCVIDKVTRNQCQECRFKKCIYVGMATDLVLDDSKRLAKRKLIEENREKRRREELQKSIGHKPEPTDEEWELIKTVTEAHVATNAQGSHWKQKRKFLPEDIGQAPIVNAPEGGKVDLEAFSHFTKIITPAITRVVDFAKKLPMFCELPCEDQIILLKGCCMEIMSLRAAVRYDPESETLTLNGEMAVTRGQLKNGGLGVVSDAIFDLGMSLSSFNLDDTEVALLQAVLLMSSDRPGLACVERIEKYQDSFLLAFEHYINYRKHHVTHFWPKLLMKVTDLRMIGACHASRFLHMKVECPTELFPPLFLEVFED

Test system in the first assay: not listed separately
In words: ATG_XTT_Cytotoxicity_XSP2: Cytotoxicity Assessment in the Attagene TRANS-FACTORIAL Multi-Species (XSP2) HepG2 Assay (AID 2283837). In a few lines:
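XTT-based cell number read-out in human HepG2 liver cells carrying transfected reporter units, measured 24 h after chemical dosing. Activity is signal loss versus DMSO baseline.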
Broadly, the AC50 is the concentration at which the activity in the assay is half-maximal. For `CCOC(=O)C(O)(c1ccc(Cl)cc1)c1ccc(Cl)cc1`, the AC50 was 100 µM (active).

For the compound `Cc1cc(-c2ccc(N)c(C)c2)ccc1N`, the call was inactive.

In the case of `c1cc2ccc3cccc4ccc(c1)c2c34`, the result was inactive.

The target of the next assay is human Thyroid hormone Receptor alpha (TRa), THRA (gene 7067) (UniProt P10827). Kind of assay: ATG_hTRa_XSP2: Attagene TRANS-FACTORIAL Multi-Species (XSP2) HepG2 Assay for human Thyroid hormone Receptor alpha (TRa) (AID 2283838). An outline of the steps: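 Reporter transcripts were read by RT-PCR with fluorescent primer extension, HpaI digestion and capillary electrophoresis. These came from HepG2 cells carrying multiplexed TRa-Gal4 TRANS constructs, harvested 24 hours after dosing. The medium also held 6-alpha-fluorotestosterone (3 nM) and norgestrel (1.5 nM), and increases were fitted against DMSO.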
human Thyroid hormone Receptor alpha (TRa), THRA (gene 7067), sequence (P10827 whole entry, looked up, the tested form may be a part): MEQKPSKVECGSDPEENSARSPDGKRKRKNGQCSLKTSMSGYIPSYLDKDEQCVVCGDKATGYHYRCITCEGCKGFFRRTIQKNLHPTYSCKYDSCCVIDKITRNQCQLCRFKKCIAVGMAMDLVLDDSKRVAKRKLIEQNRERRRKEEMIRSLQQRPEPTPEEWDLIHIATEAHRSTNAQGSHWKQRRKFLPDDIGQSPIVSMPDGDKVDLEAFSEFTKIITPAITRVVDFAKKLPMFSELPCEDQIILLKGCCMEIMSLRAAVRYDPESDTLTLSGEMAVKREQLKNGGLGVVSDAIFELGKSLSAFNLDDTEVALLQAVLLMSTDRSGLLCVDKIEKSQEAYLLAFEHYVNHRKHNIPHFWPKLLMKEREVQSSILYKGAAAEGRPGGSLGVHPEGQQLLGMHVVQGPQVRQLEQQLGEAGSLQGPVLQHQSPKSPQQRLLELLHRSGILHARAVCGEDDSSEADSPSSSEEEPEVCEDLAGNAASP
In the case of `CCOC(=O)C(O)(c1ccc(Cl)cc1)c1ccc(Cl)cc1`, the AC50 is 55.6 µM (active) and the call was inactive.

In the case of `CC(C)(c1ccccc1)c1ccc(O)cc1`, the outcome was inactive.

Consider `Cc1cc(-c2ccc(N)c(C)c2)ccc1N`, for which the compound was called inactive.

Take `C[C@]12CCC(=O)C=C1CC[C@@H]1[C@@H]2CC[C@@]2(C)[C@H]1CC[C@]2(C)O`: the compound was called inactive.

`CC(C)(O)C(=O)Nc1ccc([N+](=O)[O-])c(C(F)(F)F)c1`: the call was inactive.

As for `c1cc2ccc3cccc4ccc(c1)c2c34`, the call was inactive.

Take `C[C@]12CCC(=O)C=C1CC[C@@H]1[C@@H]2CC[C@]2(C)C(=O)CC[C@@H]12`: the compound was classed as inactive.

Take `CCC(=O)O[C@H]1CC[C@H]2[C@@H]3CCC4=CC(=O)CC[C@]4(C)[C@H]3CC[C@]12C`: the call was inactive.

In the case of `Clc1ccc(C(c2ccccc2Cl)C(Cl)(Cl)Cl)cc1` (centres undefined), the outcome was inactive.

For another assay, the target named is frog Thyroid hormone Receptor alpha (TRa), thra-a (gene 397942) (UniProt P15204). Kind of assay: ATG_frTRa_XSP2: Attagene TRANS-FACTORIAL Multi-Species (XSP2) HepG2 Assay for frog Thyroid hormone Receptor alpha (TRa) (AID 2283839).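 On AC50: AC50 reflects induction of frog TRa-driven reporter mRNA above DMSO baseline.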 In a few lines: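 HepG2 cells transiently transfected with multiplexed GAL4-UAS reporter units expressing chimeric frog TRα-Gal4; reporter mRNA read 24 h after dosing by RT-PCR, FAM-labelled primer extension, HpaI digest and capillary electrophoresis. Gain of signal fitted versus DMSO.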
frog Thyroid hormone Receptor alpha (TRa), thra-a (gene 397942), sequence (P15204 whole entry, looked up, the tested form may be a part): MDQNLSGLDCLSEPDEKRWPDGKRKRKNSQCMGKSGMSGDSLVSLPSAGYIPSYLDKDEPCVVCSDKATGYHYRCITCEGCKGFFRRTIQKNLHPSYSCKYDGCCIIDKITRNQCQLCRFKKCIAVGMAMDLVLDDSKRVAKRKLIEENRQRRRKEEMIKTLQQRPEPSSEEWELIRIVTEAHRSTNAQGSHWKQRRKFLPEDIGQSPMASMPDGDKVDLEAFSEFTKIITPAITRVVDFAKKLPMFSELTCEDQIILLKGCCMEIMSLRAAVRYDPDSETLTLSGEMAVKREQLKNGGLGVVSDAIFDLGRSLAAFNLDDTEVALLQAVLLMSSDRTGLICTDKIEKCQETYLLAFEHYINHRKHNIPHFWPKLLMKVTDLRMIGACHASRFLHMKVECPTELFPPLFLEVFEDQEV
With `Oc1ccc(C(c2ccc(O)cc2)(C(F)(F)F)C(F)(F)F)cc1`, the compound was classed as inactive.

`ClC(Cl)=C(c1ccc(Cl)cc1)c1ccc(Cl)cc1`: the result was inactive.

`CCOC(=O)C(O)(c1ccc(Cl)cc1)c1ccc(Cl)cc1`: the compound was classed as inactive.

Regarding `CC(c1ccc(O)cc1)(c1ccc(O)cc1)c1ccc(O)cc1`, the compound was called inactive.

Regarding `CC(C)(c1ccccc1)c1ccc(O)cc1`, the result was inactive.

In the case of `Cc1cc(-c2ccc(N)c(C)c2)ccc1N`, the compound was classed as inactive.

On to `CC(C)(O)C(=O)Nc1ccc([N+](=O)[O-])c(C(F)(F)F)c1`, for which the AC50 was 9.93 µM (active).

`c1cc2ccc3cccc4ccc(c1)c2c34`: the call was inactive.

As to `C[C@]12CCC(=O)C=C1CC[C@@H]1[C@@H]2CC[C@]2(C)C(=O)CC[C@@H]12`, the compound was classed as inactive.

Take `CCC(=O)O[C@H]1CC[C@H]2[C@@H]3CCC4=CC(=O)CC[C@]4(C)[C@H]3CC[C@]12C`: the compound was called inactive.

On to `Clc1ccc(C(c2ccccc2Cl)C(Cl)(Cl)Cl)cc1` (centres undefined), for which the compound was classed as inactive.

Another assay deals with human Thyroid hormone Receptor beta (TRb), THRB (gene 7068) (UniProt P10828). In words: ATG_hTRb_XSP2: Attagene TRANS-FACTORIAL Multi-Species (XSP2) HepG2 Assay for human Thyroid hormone Receptor beta (TRb) (AID 2283840).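 Further: actives raise reporter mRNA so potency reflects agonist-like gain of signal.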 An outline of the steps:
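HepG2 cells were transiently transfected with GAL4-UAS multiplexed reporter units expressing chimeric NR-Gal4 proteins, dosed 24 h; reporter mRNA was quantified by RT-PCR, fluorescent labeling, HpaI digestion and capillary electrophoresis, fitted for gain of signal versus DMSO.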
Regarding `ClC(Cl)=C(c1ccc(Cl)cc1)c1ccc(Cl)cc1`, the call was inactive.

Consider `CCOC(=O)C(O)(c1ccc(Cl)cc1)c1ccc(Cl)cc1`, for which the compound was called inactive.

Regarding `CC(c1ccc(O)cc1)(c1ccc(O)cc1)c1ccc(O)cc1`, the compound was classed as inactive.

With `CC(C)(c1ccccc1)c1ccc(O)cc1`, the compound was called inactive.

On to `Cc1cc(-c2ccc(N)c(C)c2)ccc1N`, for which the result was inactive.

Turning to `C[C@]12CCC(=O)C=C1CC[C@@H]1[C@@H]2CC[C@@]2(C)[C@H]1CC[C@]2(C)O`, the compound was classed as inactive.

Consider `CC(C)(O)C(=O)Nc1ccc([N+](=O)[O-])c(C(F)(F)F)c1`, for which the compound was called inactive.

Take `c1cc2ccc3cccc4ccc(c1)c2c34`: the result was inactive.

In the case of `C[C@]12CCC(=O)C=C1CC[C@@H]1[C@@H]2CC[C@]2(C)C(=O)CC[C@@H]12`, the compound was classed as inactive.

For `CCC(=O)O[C@H]1CC[C@H]2[C@@H]3CCC4=CC(=O)CC[C@]4(C)[C@H]3CC[C@]12C`, the AC50 was 0.157 µM (active) and the compound was classed as inactive.

For the compound `Clc1ccc(C(c2ccccc2Cl)C(Cl)(Cl)Cl)cc1` (centres undefined), the call was inactive.

The test system of the next assay is Sodium/Iodide Symporter (NIS), SLC5A5 (gene 6528). Kind of assay: CPHEA_Stoker_NIS_Inhibition_RAIU: CPHEA's Radioactive Iodide Uptake (RAIU) Assay for Sodium/Iodide Symporter (NIS) Inhibition, Stoker and Laws Labs (AID 2283841). In a few lines:
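Iodide uptake read as CPM of intracellular 125I (final 329 pM) after 2 h room-temperature exposure in HEPES-buffered HBSS, pH 7.4. Human NIS-expressing HEK293T cells; six concentrations 0.001–100 uM, 0.5% DMSO, normalised to DMSO wells.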
Regarding `Oc1ccc(C(c2ccc(O)cc2)(C(F)(F)F)C(F)(F)F)cc1`, the outcome was inactive.

Turning to `CCC(C)c1cc([N+](=O)[O-])cc([N+](=O)[O-])c1O` (centres undefined), the result was inactive.

As to `CCSC(=O)N(CC)C1CCCCC1`, the result was inactive.

As for `CC#Cc1cc(C)nc(Nc2ccccc2)n1`, the result was inactive.

Take `ClC1=C(Cl)[C@]2(Cl)[C@@H]3[C@@H](Cl)[C@H]4O[C@H]4[C@@H]3C1(Cl)C2(Cl)Cl`: the outcome was inactive.

Turning to `Cc1ccccc1CO[C@@H]1C[C@@]2(C(C)C)CC[C@]1(C)O2`, the outcome was inactive.

Consider `O=C(O)C(F)(F)C(F)(F)C(F)(F)C(F)(F)C(F)(F)C(F)(F)C(F)(F)C(F)(F)F`, for which the AC50 is 12 µM (active).

`CCOC(=O)C(O)(c1ccc(Cl)cc1)c1ccc(Cl)cc1`: the outcome was inactive.

With `O=C(O)C(F)(F)C(F)(F)C(F)(F)C(F)(F)C(F)(F)C(F)(F)C(F)(F)C(F)(F)C(F)(F)F`, the half-maximal activity concentration (AC50) was 12.8 µM (active) and the outcome was inactive.

As for `Cc1cccc(C)c1N`, the result was inactive.

Take `NS(=O)(=O)C(F)(F)C(F)(F)C(F)(F)C(F)(F)C(F)(F)C(F)(F)C(F)(F)C(F)(F)F`: the outcome was inactive.

As to `CC(C)(c1ccccc1)c1ccc(O)cc1`, the outcome was inactive.

For `CCC(C)(c1ccc(O)cc1)c1ccc(O)cc1`, the outcome was inactive.

In the case of `CO/C=C(/C(=O)OC)c1ccccc1COc1cccc(C(F)(F)F)n1`, the outcome was inactive.

Take `CCNc1nc(NC(C)C)nc(SC)n1`: the outcome was inactive.

`ClC1=C(Cl)[C@]2(Cl)[C@@H]3[C@@H]4C[C@@H]([C@H]5O[C@@H]45)[C@@H]3[C@@]1(Cl)C2(Cl)Cl`: the result was inactive.

On to `O=S(=O)(O)C(F)(F)C(F)(F)C(F)(F)C(F)(F)F`, for which the result was inactive.

As for `O=S(=O)(O)C(F)(F)C(F)(F)C(F)(F)C(F)(F)C(F)(F)C(F)(F)F`, the AC50 is 23.3 µM (active) and 7.48 µM (active) and 2.33 µM (active).

Turning to `CCC(=O)O[C@H]1CC[C@H]2[C@@H]3CCC4=CC(=O)CC[C@]4(C)[C@H]3CC[C@]12C`, the outcome was inactive.

Regarding `CCCCCCCCCC[N+](C)(C)CCCCCCCCCC`, the outcome was inactive.

As to `O=C(O)C(F)(F)C(F)(F)C(F)(F)C(F)(F)C(F)(F)F`, the outcome was inactive.

Turning to `O=NN(c1ccccc1)c1ccccc1`, the result was inactive.

Source of the values: PubChem BioAssay (EPA / NIEHS).
